Assay outcomes deposited in PubChem by National Center for Advancing Translational Sciences (NCATS).
RORg inh: inhibitors of mouse ROR gamma transcriptional activity | AID 2551 | Potency, µM (highest dose often 53.6 µM), inactives show at the top dose activity change, negative = inhibition, usual class: inhibitors | Drosophila S2 Gal4-RORgamma UAS-luciferase reporter, 20 h | 5.4% of 310,000 active; also: nearly all actives have a fitted effect of over 60% in size
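Drosophila Schneider cells stably carrying a metallothionein-driven Gal4 DBD–ROR gamma fusion and a UAS-Photinus luciferase reporter were exposed to compound for 1 hr, then induced with copper sulfate (700 uM final) for 20 hr at ambient temperature before luminescence reading.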
TDP1 cell noCPT: qHTS for Inhibitors of human tyrosyl-DNA phosphodiesterase 1 (TDP1): qHTS in cells in absence of CPT | DT40 Tdp1-/- hTDP1 cells, no CPT, ATP luminescence, 48 h | Potency, µM (titrated, usually from 46.2 µM), for inactives: top-dose activity change, negative = growth inhibition, usual class: inhibitors | 15% of 420,000 active | AID 686978, 2013; also: nearly all actives have a fitted effect of over 55% in size
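DT40 Tdp1-/-;hTDP1 cells, no CPT (DMSO vehicle only), 400 cells/well; compounds pin-transferred; ≥48 hr, 37 °C; CellTiter-Glo 30 min RT dark, luminescence read.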
TDP1 cell CPT: growth inhibition of DT40 Tdp1-/-;hTDP1 cells with camptothecin (screen for TDP1 inhibitors). AID 686979. Potency, µM (titrated, usually from 46.2 µM), for inactives: top-dose activity change, negative = growth inhibition, usual class: inhibitors. chicken DT40 Tdp1-/-;hTDP1 cells + 20 nM CPT, ATP luminescence, 48 h. 12% of 420,000 active; also: nearly all actives have a fitted effect of over 55% in size
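Chicken DT40 Tdp1-/- cells stably complemented with human TDP1 were seeded at 400 cells/well in medium containing 20 nM camptothecin, exposed to pin-transferred compounds, and grown at 37 °C for at least 48 hr. Viability was read as ATP luminescence.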
VP16 counter: inhibits Gal4-VP16 luciferase reporter, ROR gamma counter-screen; Drosophila S2 Gal4-VP16 UAS-luciferase, luminescence, 20 h; Potency, µM (highest dose often 53.6 µM), without a hit: at the top dose activity, negative = inhibition, actives largely listed as inhibitors; 3.5% of 310,000 active; AID 2546;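 also: Gal4-VP16 expression switched on by copper sulfate through the metallothionein promoter; nearly all actives have a fitted effect of over 50% in size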
TDP1 block: TDP1 (human) enzyme inhibition. recombinant TDP1, AlphaScreen DNA substrate cleavage. Q9NUW8. Potency, µM (highest dose often 130 µM), for the others: at the top dose activity change, negative = inhibition, actives largely listed as inhibitors. 0.28% of 350,000 active. AID 485290; also: nearly all actives have a fitted effect of over 40% in size
Target sequence (Q9NUW8 whole entry, looked up): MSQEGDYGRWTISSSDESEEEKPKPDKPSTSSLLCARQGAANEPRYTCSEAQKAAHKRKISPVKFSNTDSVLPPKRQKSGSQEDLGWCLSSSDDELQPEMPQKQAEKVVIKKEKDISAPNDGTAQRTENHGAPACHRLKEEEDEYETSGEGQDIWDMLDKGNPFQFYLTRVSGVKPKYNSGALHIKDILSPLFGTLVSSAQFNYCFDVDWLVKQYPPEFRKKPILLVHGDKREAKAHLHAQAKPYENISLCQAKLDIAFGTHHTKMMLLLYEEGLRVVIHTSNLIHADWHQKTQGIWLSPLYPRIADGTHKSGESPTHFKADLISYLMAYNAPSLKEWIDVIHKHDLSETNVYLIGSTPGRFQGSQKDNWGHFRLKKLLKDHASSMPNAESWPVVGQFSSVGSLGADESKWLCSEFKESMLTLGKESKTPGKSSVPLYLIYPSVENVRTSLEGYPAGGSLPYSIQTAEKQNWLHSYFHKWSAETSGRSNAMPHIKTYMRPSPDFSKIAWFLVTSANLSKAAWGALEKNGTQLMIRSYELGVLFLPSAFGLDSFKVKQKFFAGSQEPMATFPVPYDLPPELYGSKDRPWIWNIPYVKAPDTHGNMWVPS
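Recombinant E. coli-expressed Tdp1 (1 nM) preincubated with compound 15 min at RT, then 5'-biotin/3'-phosphotyrosine-FITC DNA substrate (15 nM) added for 5 min. AlphaScreen beads (10 ug/ml) added, 10 min RT; tyrosine-FITC cleavage read as signal loss.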
Active calls of the source: *; [ ] = dose if it differs, or a comment. Shown are actives, neighbours in structure and some others; about 19% of the full set was active somewhere. Calls follow the shape of the dose curve; as a rule, active = well fitted curve in the direction sought with a large enough effect; inconclusive = small, poorly fitted or top-dose-only effect, or another doubt; inactive = no such curve, though single readings can be large; an effect the other way counts as inactive or inconclusive. % is scaled to controls: 0 for no effect and ±100 for the full control effect; potency is read from the fitted curve at half-maximal effect.

`O=C(Cc1c[nH]c2ccccc12)N/N=C/c1ccccc1O` gave RORg inh 2.2µM*, TDP1 cell noCPT inconclusive, TDP1 cell CPT 16µM*, VP16 counter 10µM* and TDP1 block 10%.
For CC1(C)Cc2nc3[nH]c(=S)[nH]c(=O)c3cc2CO1 the results were RORg inh -3%, TDP1 cell noCPT -9%, TDP1 cell CPT 2%, VP16 counter 3% and TDP1 block 0%.
Cc1nc(-c2ccc(S(=O)(=O)Nc3ccc(C)c(C)c3)s2)cs1 was read as TDP1 block 1%.
`CN(c1nc2nonc2nc1NC1CC1)C1CCOC1` (configuration not stated) gave RORg inh 43%, TDP1 cell noCPT -14%, TDP1 cell CPT 5%, VP16 counter -6% and TDP1 block 6%.
Cc1nn(-c2ccccc2)c2c1N(CC(=O)NCc1ccc(N(C)C)cc1)C(=O)CS2 was read as TDP1 cell noCPT 18µM*, TDP1 cell CPT inconclusive and TDP1 block 1%.
Screening CC1=NN(C(=O)c2cccnc2)C(O)(C(F)(F)F)C1 (configuration not stated) returned RORg inh 7.9µM*, TDP1 cell noCPT -12%, TDP1 cell CPT -12%, VP16 counter 13µM* and TDP1 block 0%.
COc1cc(/C=N/NC(=O)Cc2csc(N3CCOCC3)n2)cc(OC)c1O was read as RORg inh -41%, TDP1 cell noCPT -13%, TDP1 cell CPT 3%, VP16 counter -28% and TDP1 block 5%.
For O=C(C1=C[C@H](c2ccc(C(F)(F)F)cc2)C[C@H](OCc2ccc(CO)cc2)O1)N1CCCCCCC1 the results were RORg inh 0%, TDP1 cell noCPT inconclusive, TDP1 cell CPT inconclusive, VP16 counter -14% and TDP1 block 4%.
CCCCn1c(N)c(C(=S)NC(=O)CC(C)(C)C)c(=O)n(C)c1=O was read as RORg inh 1.3µM*, TDP1 cell noCPT inconclusive, TDP1 cell CPT inconclusive, VP16 counter 0.71µM* and TDP1 block 0%.
O=C1CC(c2ccco2)CC2=C1C(c1ccc(O)cc1)n1nc(C(F)(F)F)nc1N2 (configuration not stated) was read as TDP1 block 8%.
For COc1cccc(-c2cc(C(=O)NN3CCOCC3)c3ccccc3n2)c1 the results were RORg inh 16%, TDP1 cell noCPT 4.6µM*, TDP1 cell CPT inconclusive, VP16 counter 1% and TDP1 block 1%.
`Cc1ccc(S(=O)(=O)Nc2ccc(N(C)S(=O)(=O)c3ccc(C)cc3)cc2)cc1` gave RORg inh 13%, TDP1 cell noCPT inconclusive, TDP1 cell CPT 2%, VP16 counter 3% and TDP1 block 9%.
`O=C(COC(=O)c1ccc(S(=O)(=O)N2CCCCCC2)cc1)NCc1ccc(F)cc1` gave TDP1 cell noCPT -19%, TDP1 cell CPT -10% and TDP1 block -2%.
Screening CCC(=O)Nc1ccc(NC(=O)c2ccc3ccccc3c2)cc1 returned RORg inh 12%[1.91 µM], TDP1 cell noCPT -15%, TDP1 cell CPT -1% and VP16 counter 17%.
For COc1ccc2cc(C(=O)C3CCCN(C(=O)c4cnn(C(C)C)c4)C3)ccc2c1 (configuration not stated) the results were RORg inh 11%, TDP1 cell noCPT inconclusive, TDP1 cell CPT 26µM*, VP16 counter 12% and TDP1 block 5%.
Screening CCCc1nc(Nc2nc3ccccc3o2)nc(C)c1C(=O)OCC returned RORg inh 6.3µM*, TDP1 cell noCPT inconclusive, TDP1 cell CPT -11%, VP16 counter inconclusive and TDP1 block 0%.
`COc1ccc(C(=O)N/N=C/c2ccc3cccc(O)c3n2)cc1` gave RORg inh 1.4µM*, TDP1 cell noCPT 5.2µM*, TDP1 cell CPT inconclusive, VP16 counter 4µM* and TDP1 block 0%.
Screening COC(=O)c1ccc(-c2nc3ccc(C)cc3o2)cc1 returned RORg inh -41%, TDP1 cell noCPT 8.2µM*, TDP1 cell CPT 10µM*, VP16 counter inconclusive and TDP1 block 0%.
For c1ccc(Cn2ccnc2SCc2nnc(-c3ccccc3)o2)cc1 the results were RORg inh 15%, TDP1 cell noCPT inconclusive, TDP1 cell CPT inconclusive, VP16 counter 7% and TDP1 block 4%.
For CCOc1ccccc1CNC(=O)c1ccccc1NC(=O)C1=CSCCO1 the results were RORg inh inconclusive, TDP1 cell noCPT 26µM*, TDP1 cell CPT inconclusive, VP16 counter 1% and TDP1 block 5%.
`CCc1ccc(NC(=O)C[n+]2cc(-c3ccc(C)cc3)n3c2CCC3)cc1` gave RORg inh 20%, TDP1 cell noCPT 3.7µM*, TDP1 cell CPT 2.3µM*, VP16 counter -15% and TDP1 block 2%.
Screening COc1ccc2oc(=O)c(-c3csc(Nc4ccc(O)cc4)n3)cc2c1 returned RORg inh inconclusive, TDP1 cell noCPT 5.8µM*, TDP1 cell CPT 3.3µM*, VP16 counter inconclusive and TDP1 block 0%.
Screening CC1=C(CCC(=O)O)c2cc3nc(cc4[nH]c(cc5[nH]c(cc1n2)c(C)c5C(C)O)c(C)c4C(C)O)C(C)=C3CCC(=O)O (configuration not stated) returned RORg inh -15%, TDP1 cell noCPT 17%, TDP1 cell CPT 23%, VP16 counter -7% and TDP1 block 16µM*.
For CCCOC(=O)CCc1n[nH]c(=O)[nH]c1=O the results were RORg inh -7%, TDP1 cell noCPT -1%, TDP1 cell CPT 7%, VP16 counter 8% and TDP1 block 1%.
For Cc1ccccc1-c1cc(C(=O)NCc2cccs2)nn1CC1CC(c2cccc([N+](=O)[O-])c2)=NO1 (configuration not stated) the results were TDP1 cell noCPT 16µM*, TDP1 cell CPT inconclusive and TDP1 block 1%.
COc1ccc(CNC(=O)C(c2ccco2)N(C(=O)c2snc(C(N)=O)c2N)c2ccccc2OC)cc1 (configuration not stated) was read as RORg inh 0%, TDP1 cell noCPT inconclusive, TDP1 cell CPT 0% and VP16 counter -4%.
For COc1ccc(-c2nc3ccc(NC(C)=O)cc3c(=O)n2Cc2cccc(Cl)c2)cc1COc1ccc(NC(C)=O)cc1 the results were TDP1 cell noCPT 13µM*, TDP1 cell CPT 11µM* and TDP1 block -9%.
For CCc1cc(/C(Cc2ccc3ccccc3n2)=N\O)c(O)cc1O the results were RORg inh inconclusive, TDP1 cell noCPT inconclusive, TDP1 cell CPT inconclusive, VP16 counter inconclusive and TDP1 block 8%.
COc1ccc(NC(=O)C(c2ccc(C)cc2)N(C)C(=O)Cc2cccs2)cc1 (configuration not stated) was read as RORg inh 4%, TDP1 cell noCPT inconclusive, TDP1 cell CPT inconclusive, VP16 counter -13% and TDP1 block 9%.
For Cc1ccc(S(=O)(=O)Nc2nc(-c3ccccc3)cs2)cc1 the results were RORg inh -39%, TDP1 cell noCPT -6%, TDP1 cell CPT 2% and VP16 counter 3%.
